In ChEMBL document CHEMBL4888484, “Replenishing the malaria drug discovery pipeline: Screening and hit evaluation of the MMV Hit Generation Library 1 (HGL1) against asexual blood stage Plasmodium falciparum ,using a nano luciferase reporter read-out” (2022):
Screen size: about 150,000 compounds; about 540 (0.36%) showed an effect of 50% or more. The full list was thinned out, with strong results kept by preference.

What follows are compounds tested on Plasmodium falciparum (assay: Primary screen in NF54 nanoGlo assay, in single point, at 2uM, 72h; a lower Z score goes with more inhibition). Conditions: timepoint 72 hour.
Assay type: functional, Erythrocyte

| SMILES | % Inhibition | Z score |
| --- | --- | --- |
| CCN(CC)CC(O)COc1c(Br)cc(C(C)(C)c2cc(Br)c(OCC(O)CN(CC)CC)c(Br)c2)cc1Br (centres undefined) | 99% | -13.36 |
| CCOc1ccc2nc(CN(C)[C@@H]3CCCC[C@@H]3O)ccc2c1 | -18% | 1.9 |
| NC(=O)CC(=O)Nc1ncc(-c2ccccc2F)s1 | 4% | -0.56 |
| COc1ccc(Cl)cc1CNCCN(C)C | -7% | 0.59 |
| CCCN(CCC)C(=O)c1cc(F)ccc1OC | -10% | 1.09 |
| CC(C)N(CC(=O)Nc1nccs1)Cc1ccccn1 | 65% | -10.08 |
| Cc1cc(Nc2ccc(C)c(Cl)c2)c2cccc(C)c2n1 | 23% | -2.05 |
| Cc1ccc(-c2ncc(CN3CCCC4(C3)OCCO4)s2)o1 | -5% | 0.88 |
| CN(Cc1ccc2ccn(C)c2c1)C[C@H]1CCCCO1 | -2% | 0.4 |
| COc1ccc(OC)c(CNc2cc[nH]n2)c1 | -5% | 0.8 |
| COc1cc(=O)n2c(c1C(=O)NC1CCN(Cc3ccccc3)CC1)CCCCC2 | -8% | 0.91 |
| Cc1nc(CNC[C@H](O)c2ccc(Cl)c(F)c2)cs1 | 10% | -1.19 |
| CC1C(C(F)(F)F)OCCN1C(=O)NC1CCCC1Cc1ccccn1 (centres undefined) | -4% | 0.71 |
| COc1ccc(-c2cc3c(=O)n(CCNC(=O)Cc4ccc(F)cc4)ccn3n2)cc1 | -7% | 1.17 |
| Cc1ccc(S(=O)(=O)Nc2ccc(C)n(CC(=O)NCC(C)C)c2=O)cc1 | -22% | 3.01 |
| Cc1ccccc1-c1oc(C)c(C)[n+]1[O-] | 2% | -0.28 |
| C[C@H]1[C@@H]2[C@@H](O)C([C@H](C)C(=O)NC3CCCC3)CC[C@@]2(C)CC[C@@H]1NC(=O)c1ccc(C#N)cc1 (some centres undefined) | 37% | 1.5 |
| Cn1nccc1[C@@H]1CN(C(=O)Nc2nsc3ccccc23)CCO1 | -5% | 0.53 |
| CCc1noc(-c2cccnc2-n2cnc(C(=O)NCc3ccccc3F)c2)n1 | 35% | -3.92 |
| COc1ccc(CCc2nc(NC(=O)[C@H]3CC(=O)N(C)C3)n[nH]2)cc1OC | 15% | -2.27 |
| C[C@H](NC(=O)c1ccccc1)C(=O)NCC1(N2CCOCC2)CCCCC1 | -4% | 0.39 |

| SMILES | % Inhibition | Z score |
| --- | --- | --- |
| COCCNc1c(-c2ccccc2)nc2sc(C(=O)NCc3cccnc3)c(C)n12 | -31% | 3.13 |
| CC1(C)C(CNC(=O)CCn2cc(C(N)=O)c(=O)[nH]c2=O)C1(C)C | 19% | -2.23 |
| COCCN1C[C@]2(CCCN(c3ccnc4ccc(C)cc34)C2)CCC1=O | -3% | 0.55 |
| COC(=O)Nc1nc(-c2ccccc2)c(-c2nccc(OCC(F)(F)F)c2C)s1 | 30% | -3.82 |
| COc1ccnc(CN2CCC[C@H](C(=O)c3cc(C)c(OC)c(C)c3)C2)c1OC | 8% | -1.25 |
| CC(C)n1ncc2c1CC(NC(=O)CCC1CCCO1)CC2 (centres undefined) | -3% | 0.62 |
| Cc1ccc(C2=C[C@@H](c3ccc(Cl)cc3)n3nc(NC(=O)c4ccccc4)nc3N2)cc1 | 84% | -8.34 |
| O=C(Nc1cccc2cccnc12)c1cscn1 | 9% | -1.21 |
| CCN1CCN(c2c(CN(C(=O)Nc3cccc(F)c3)C(C)C)c(C)nn2-c2cccc(F)c2)CC1 | 3% | -0.41 |
| C[C@@H](c1cccnc1)N(C)CC(=O)Nc1nccs1 | 9% | -1.03 |
| C[C@@H](O)[C@@H]1NC(=O)[C@@H](Cc2c[nH]c3ccccc23)NC1=O | 5% | -1.07 |
| CCCN(CC(=O)N(Cc1ccco1)C[C@H]1CCCO1)C(=O)c1ccc(C)cc1 | -8% | 1.14 |
| CC(C)(C)n1nc2nc(N3CCCC3)nc(-c3ccc(F)c(Cl)c3)c2c1N | -2% | 0.26 |
| Cc1cc(C)c(C(=O)N2C[C@H](F)C[C@H]2C(N)=O)o1 | 1% | -0.13 |
| CN1CC[C@H](c2nc3cc(F)ccc3[nH]2)C1 | -1% | 0.12 |
| COc1ccccc1-n1c(=O)n(C2CCCC2)c(=O)c2c1ncn2Cc1ccccc1Cl | 37% | -4.79 |
| Cc1cc([C@@H]2CCCCN2CCn2cc(Cl)cn2)no1 | -11% | 1.54 |
| COc1ccc(-c2cc3nc(C)cc(N4CCC(C(=O)NCc5ccccc5)CC4)n3n2)cc1 | 4% | -0.42 |
| Cc1cccc(Cn2c(C(=O)Nc3ccccc3)cc3cc(NC(=O)C4CCC4)ccc32)c1 | 13% | -2.41 |
| Cc1nsc2ncc(C(=O)N3CCCCC3)c(N3CCC(C(=O)Nc4cc(F)ccc4F)CC3)c12 | 5% | -0.78 |
| CC(C)(C)OC(=O)N1CCC2(CC1)NN=C1C=C(N3CCN(c4ccccc4F)CC3)N=CN12 | 50% | 1.26 |

| SMILES | % Inhibition | Z score |
| --- | --- | --- |
| COc1ccnc(C(=O)N(Cc2cnn(C)c2)C(C)C)c1 | -10% | 1.37 |
| COc1ccc(CC(=N)Nc2cc3cc(OC)c(OC)cc3c(Cc3ccc(OC)c(OC)c3)n2)cc1OC | 85% | -9.78 |
| Cc1cnn(C)c1CN1CCOC[C@H]1c1nc(-c2ccccc2)no1 | 16% | -2.06 |
| CN1CCN(Cc2cc3cc4c(cc3nc2-c2ccc(Cl)cc2)OCO4)CC1=O | 53% | -6.77 |
| O=C(N[C@H]1CCc2ncccc2C1)c1cccc(B(O)O)c1 | -4% | 0.45 |
| C[C@]1(C(=O)Nc2cn[nH]c2)CCCN(C(=O)c2ccccc2)C1 | -8% | 1.66 |
| CCn1cnc2c(N3CCCOC3)ncnc21 | -5% | 0.67 |
| COc1ccc(-c2cc(C(F)(F)F)nc(-n3nc(-c4cccc(OC)c4)c(Cl)c3-c3cccc(OC)c3)n2)cc1 | 91% | -10.21 |
| Fc1ccc([C@@H]2CCN2CCn2cc(Cl)cn2)cc1 | 12% | -1.59 |
| c1cc(CN2CCC[C@H](CN3CCCC3)C2)co1 | -3% | 0.59 |
| COCCN(CCOC)C[C@H](O)Cn1c(-c2ccccc2)c(-c2ccccc2)c2cc(C)ccc21 | 0% | 0.06 |
| CNC(=O)c1[nH]nc2c1CN(CC(=O)Nc1cccc(C)c1C)CC2 | -5% | 0.76 |
| Cc1ccc(C(=O)Nc2cc3c4c(c2)C2CCCC2CN4CC2CCCC32)cc1 (centres undefined) | 57% | -4.94 |
| C[C@@H](CNc1cnc2ccccc2n1)N1CCOCC1 | 20% | -2.58 |
| CC(c1ccccc1)N1C(=O)c2ccccc2C1c1c[nH]c2ccccc12 (centres undefined) | 43% | -5.38 |
| Cc1c(F)cccc1NC(=O)N1CCN(C2=CC3=N[C@@H](C)CN3C=N2)CC1 | 57% | -7.99 |
| CN(CC(=O)Nc1cccc(F)c1)C(=O)C[C@@H]1C=CCC1 | 12% | -1.67 |
| O=C(Cn1cc(S(=O)(=O)N2CCOCC2)ccc1=O)Nc1ccc(F)cc1Cl | 4% | -0.76 |
| CCC(=O)Nc1ccc(Oc2c(C)c(C(=O)O)nn2-c2ccccc2C)c(S(=O)(=O)N[C@@H](C)CC)c1 | -10% | 0.97 |
| CCC1=C(c2ccc(C)cc2)S(=O)(=O)N=C1N1CCC(C(=O)NCCCc2ccccc2)CC1 | -9% | 1.6 |
| O=C1C[C@@H](C(=O)N2CC(Cc3ccoc3)C2)NC(=O)N1 | -12% | 1.39 |

| SMILES | % Inhibition | Z score |
| --- | --- | --- |
| CC(NCC1CS(=O)(=O)c2ccccc21)[C@@H]1C[C@H]1C1CC1 (some centres undefined) | -3% | 0.41 |
| CCN(CC)C(=O)c1cnc2snc(C)c2c1N1CCC(C(=O)Nc2ccc(Br)c(C)c2)CC1 | 1% | -0.18 |
| CN(C[C@H](O)C(F)(F)F)C(=O)c1ccc(C#N)cn1 | -15% | 1.32 |
| O=S(=O)(Nc1cccc2cccnc12)c1cccs1 | 55% | -5.93 |
| Cc1ccc(N2C[C@H](C(=O)O)[C@@H](C(C)C)C2)nn1 | -13% | 1.69 |
| Cc1ccccc1CNC1C(=O)NCCC1C (centres undefined) | 74% | 1.17 |
| Cc1n[nH]c2c1CN(Cc1[nH]cc(C)c(=O)c1C)CC2 | -8% | 1 |
| Cc1ccc(NC(=O)c2c(C)nc3sc(C(=O)NCc4ccccc4)c(N)c3c2-c2cccnc2)c(C)c1 | 21% | -3.35 |
| Cn1c(=O)c2c(-c3ccc(Cl)cc3)n(-c3cccc4cccc(N)c34)cc2n(C)c1=O | 96% | -11.21 |
| CCOc1ccc(-c2noc([C@@H]3Cc4ccccc4N3C(C)=O)n2)cc1Cl | 19% | -2.19 |
| S=c1cc(-c2ccccc2)n(CCCc2ccccc2)c2c1CCCC2 | -6% | 0.85 |
| CN(C(=O)CC1(C(=O)O)CCC1)[C@H]1CCOc2ccc(Br)cc21 | 1% | -0.26 |
| Cc1nn(C)c(Cl)c1CNCc1ccc(N2CCCC2=O)cc1 | -5% | 0.6 |
| O=C1C[C@@H](c2ccccc2)N(Cc2ccncc2)CCCNCCN1 | -9% | 1.07 |
| COc1ccccc1-n1nc(C)c(Cc2ccccc2)c1O | 31% | -3.49 |
| COc1ccc(Nc2nnc(-c3ccc(NC(=O)C(=O)NCCCn4ccnc4)cc3)s2)cc1 | 66% | -7.06 |
| CCn1cnc2c(N3CCC[C@H](c4ccncc4)C3)ncnc21 | 76% | -10.16 |
| CNc1cccc(C(=O)Nc2nncs2)n1 | -13% | 1.62 |
| COc1c(C)cc(C(=O)[C@H]2CCCN(c3cc(N)ncn3)C2)cc1C | 78% | -15.48 |
